Over roughly 33,000 sequences, “e-score” has its median near -0.05; the highest 2% begin near 0.38. This excerpt belongs to a sample that is enriched for the highest values.

This experiment deals with T1, SIX1-Q177R homeodomain (human, UniProt Q15475 108-198, Q177R).
T1 sequence: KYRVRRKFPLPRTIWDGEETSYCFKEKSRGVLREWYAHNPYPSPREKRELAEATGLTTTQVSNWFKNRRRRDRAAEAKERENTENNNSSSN
Put plainly: universal protein binding microarray; Universal all-10-mer PBM (8x60K, AMADID 030236), 300 nM GST-tagged protein, Alexa Fluor 488 anti-GST; buffer, salt, pH and temperature not stated (as in Berger); high values mean tight binding. As to conditions: protein: ivt; tags: N-terminal GST; dsDNA, one strand shown. In a few lines: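 Binding of GST-tagged homeodomains is given as 8-mer E-scores from the Universal PBM Analysis Suite. The proteins were produced by in vitro transcription/translation, quantified by anti-GST western blot against a recombinant GST standard curve, and applied in duplicate at 300 nM final concentration to universal 'all 10-mer' protein binding microarrays (8×60K format).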
As for AGGGTAGG, the binding signal is 0.176 ± 0.00576 E-score.

As for GAGTACCC, the binding signal amounted to 0.173 ± 0.00951 E-score.

Take CAGAACAC: the binding signal was 0.3812 ± 0.000905 E-score.

Turning to CACCTACG, the binding signal stood at 0.232 ± 0.0231 E-score.

Consider AACACGAA, for which the binding signal amounted to 0.305 ± 0.0107 E-score.

On to CCCTAGCA, for which the binding signal came to 0.17 ± 0.00574 E-score.

With GCTAACAC, the binding signal turned out to be 0.417 ± 0.0145 E-score.

Consider CACACGAG, for which the binding signal amounted to 0.238 ± 0.00672 E-score.

In the case of CTAGATAC, the binding signal was determined as 0.165 ± 0.0452 E-score.

Turning to ATACCCAG, the binding signal was 0.274 ± 0.0157 E-score.

For the sequence ATCGACTC, the binding signal stood at 0.201 ± 0.019 E-score.

For ACTTTACA, the binding signal was 0.228 ± 0.0604 E-score.

Consider CCCGCCAC, for which the binding signal worked out at 0.195 ± 0.0268 E-score.

For the sequence GGGTTATA, the binding signal was 0.2303 ± 0.000672 E-score.

Consider GTCGTACA, for which the binding signal stood at 0.26 ± 0.00478 E-score.

Take GCGCGACA: the binding signal is 0.155 ± 0.0207 E-score.

For ACCCACGC, the binding signal turned out to be 0.171 ± 0.00328 E-score.

Take AGTTACAC: the binding signal was 0.449 ± 0.0313 E-score.

CCACCTCC: the binding signal is 0.159 ± 0.00267 E-score.

As for ACACCCGA, the binding signal amounted to 0.457 ± 0.00947 E-score.

For the sequence CACACCGA, the binding signal came out at 0.405 ± 0.0194 E-score.

CATCACAC: the binding signal turned out to be 0.317 ± 0.0183 E-score.

Regarding TAACACTA, the binding signal was 0.384 ± 0.0373 E-score.

Turning to CCCCCGCC, the binding signal is 0.228 ± 0.0364 E-score.

Take AGGGGTCC: the binding signal worked out at 0.178 ± 0.00987 E-score.

Turning to CACCATGC, the binding signal worked out at 0.297 ± 0.00858 E-score.

For the sequence ATACCTAC, the binding signal was 0.224 ± 0.0121 E-score.

Take CACCGGCG: the binding signal was 0.244 ± 0.0186 E-score.

In the case of AGATGGTG, the binding signal turned out to be 0.2726 ± 0.000212 E-score.

As for ATGACACC, the binding signal is 0.4917 ± 0.00156 E-score.

On to ACTCCACT, for which the binding signal came to 0.263 ± 0.0258 E-score.

With GCACACCA, the binding signal is 0.401 ± 0.0217 E-score.

As for ATTGATAC, the binding signal worked out at 0.196 ± 0.00402 E-score.

For the sequence ACCAACGC, the binding signal was 0.246 ± 0.0108 E-score.

For the sequence ATCCCTAG, the binding signal amounted to 0.154 ± 0.00215 E-score.

Turning to AACACGGT, the binding signal turned out to be 0.383 ± 0.0148 E-score.

Take GAGCACCA: the binding signal was found to be 0.243 ± 0.0142 E-score.

Consider AGTACAAG, for which the binding signal was 0.205 ± 0.0236 E-score.

Take AGGTGCAA: the binding signal came to 0.169 ± 0.04 E-score.

On to CTCTTACA, for which the binding signal came out at 0.183 ± 0.018 E-score.

With GGTTAACA, the binding signal stood at 0.224 ± 0.0235 E-score.

Consider CCCCTACG, for which the binding signal came out at 0.181 ± 0.00578 E-score.

As for GTGTTAGA, the binding signal worked out at 0.41 ± 0.0163 E-score.

As for AATAGTGT, the binding signal turned out to be 0.355 ± 0.0289 E-score.

As to CCAGGTAC, the binding signal came to 0.2011 ± 0.000495 E-score.

Consider GTATCGTA, for which the binding signal came to 0.18 ± 0.0138 E-score.

As to CGGACGAC, the binding signal is 0.152 ± 0.037 E-score.

As for ACGGGGTG, the binding signal amounted to 0.338 ± 0.0174 E-score.

On to AGGGTGTA, for which the binding signal was found to be 0.475 ± 0.00846 E-score.

For CCGTGCAC, the binding signal is 0.198 ± 0.0196 E-score.

Regarding TGTCGGAA, the binding signal is 0.233 ± 0.0472 E-score.

In the case of GGGTCCCA, the binding signal was found to be 0.1517 ± 0.0014 E-score.

Take ACCCACAA: the binding signal was determined as 0.151 ± 0.0489 E-score.

Regarding ACTGGTAC, the binding signal was found to be 0.192 ± 0.00471 E-score.

Take GCACCACC: the binding signal was 0.261 ± 0.00493 E-score.

On to GACACCGC, for which the binding signal amounted to 0.487 ± 0.00552 E-score.

For the sequence AGTGTTAT, the binding signal turned out to be 0.395 ± 0.041 E-score.

GTTCCGTA: the binding signal was found to be 0.188 ± 0.0176 E-score.

With GGGGTGAA, the binding signal amounted to 0.154 ± 0.0542 E-score.

Regarding GGTATATA, the binding signal turned out to be 0.1906 ± 0.000509 E-score.

With CACCTGAG, the binding signal stood at 0.183 ± 0.0139 E-score.

In the case of CAGGTACA, the binding signal is 0.187 ± 0.0255 E-score.

In the case of GGGATACC, the binding signal turned out to be 0.341 ± 0.00451 E-score.

As for CCCGCGTA, the binding signal was 0.154 ± 0.0151 E-score.

As for CCCGGGAG, the binding signal is 0.189 ± 0.00274 E-score.

GAGTACTC: the binding signal is 0.1739 ± 0.000948 E-score.

On to ACCCACAG, for which the binding signal was 0.217 ± 0.00978 E-score.

For the sequence TCACCCCA, the binding signal came out at 0.184 ± 0.0578 E-score.

Turning to ACCCGTAA, the binding signal was 0.264 ± 0.0395 E-score.

Take CGTGTCCC: the binding signal was determined as 0.398 ± 0.0161 E-score.

Take GATCCCGC: the binding signal was 0.185 ± 0.0357 E-score.

On to CAGGAACA, for which the binding signal was found to be 0.259 ± 0.00612 E-score.

On to ATGATACC, for which the binding signal was found to be 0.335 ± 0.0146 E-score.

For the sequence ATTGTGTC, the binding signal stood at 0.219 ± 0.0744 E-score.

As for ACACTAAG, the binding signal stood at 0.337 ± 0.0137 E-score.

As for ACACGGAC, the binding signal worked out at 0.367 ± 0.00972 E-score.

Turning to GGAGTGCA, the binding signal came out at 0.17 ± 0.0126 E-score.

In the case of CTCGATCC, the binding signal is 0.201 ± 0.00608 E-score.

On to CACTGGTA, for which the binding signal turned out to be 0.3128 ± 0.00191 E-score.

Take CACCAGCC: the binding signal came to 0.239 ± 0.0131 E-score.

In the case of CACACCAA, the binding signal is 0.38 ± 0.0115 E-score.

Consider CACAGCCG, for which the binding signal was determined as 0.208 ± 0.0273 E-score.

As to CACCCTGG, the binding signal amounted to 0.315 ± 0.016 E-score.

ACACCCGT: the binding signal worked out at 0.4709 ± 0.00247 E-score.

In the case of CCAAGCGG, the binding signal is 0.162 ± 0.00467 E-score.

For ACACCACT, the binding signal is 0.4835 ± 0.00239 E-score.

Consider CACCTGTC, for which the binding signal was 0.224 ± 0.0498 E-score.

For the sequence GCACCCGA, the binding signal stood at 0.235 ± 0.00309 E-score.

(Values after publication PMC10668032, “Altered binding affinity of SIX1-Q177R correlates with enhanced WNT5A and WNT pathway effector expression in Wilms tumor”.)
